In PubChem BioAssay (NCATS) one finds Potency data, which are given here for 14 molecules.

Results filed as inconclusive are left out. Calls of active or inactive are those of the source. The call rests on the fitted dose curve; in most records, active means well fitted inhibition curve with a large enough effect; inconclusive means small, poorly fitted or top-dose-only effect; inactive means flat fitted curve, though single readings scatter.

Common to all, as to assay: qHTS profiling for inhibitors of Plasmodium falciparum proliferation (AID 504749); further: nearly all actives have a fitted effect of over 60% in size
Settings in all cases: P. falciparum in erythrocytes, SYBR Green DNA, 72 h; series mostly up to 28.7 µM

One assay has as its system 7G8. A digest of the protocol: (§1)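 Parasite proliferation within erythrocytes, 72 h exposure. Endpoint: SYBR Green I fluorescence after overnight lysis at room temperature. Controls: 0.29 uM artemisinin, DMSO.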
The next assay relates to AA1029. A digest of the protocol: as §1
The next assay deals with AS120. In a few lines:
as §1

In another assay the test system is ATS189. A digest of the protocol:
as §1

In the next assay the test system is ATS95. A digest of the protocol:
as §1

A further assay deals with C2A. A digest of the protocol: as §1
The test system of the next assay is CP185. In a few lines: as §1
Another assay relates to CP191. In a few lines:
as §1

In the next assay the test system is CP192. In a few lines:
as §1

Another assay deals with CP194. In a few lines:
as §1

For the next assay, the system named is CP201. A digest of the protocol:
as §1

The subject of another assay is CP203. In a few lines: as §1
For another assay, the system named is CP211. In a few lines: as §1
The subject of another assay is CP215. In a few lines:
as §1

In the next assay the test system is CP217. A digest of the protocol: as §1
The subject of a further assay is CP237. In a few lines:
as §1

In a further assay the test system is CP238. In a few lines:
as §1

The next assay has as its system CP247. A digest of the protocol: as §1
A further assay relates to CP250. In a few lines:
as §1

The subject of another assay is CP252. A digest of the protocol: as §1
Potency means the concentration at half of the fitted maximal effect.

As to `CO`, the Potency entry in the assay on 7G8, in the assay with AA1029, in the assay with AS120, with ATS189, with ATS95 and with C2A was “inactive” throughout. Besides, the Potency entry with CP185, in the assay on CP191, in the assay with CP192, with CP194, in the assay with CP201 and in the assay on CP203 was “inactive” in each case. The Potency result in the assay on CP211, in the assay on CP215, with CP217, in the assay on CP237, in the assay on CP238 and in the assay on CP247 was “inactive” throughout. Besides, the Potency entry in the assay with CP250 and in the assay with CP252 was “inactive” each time.

On to `O=C1c2ccccc2CN2C(=O)c3ccccc3CN12`, for which the Potency entry with 7G8, with AA1029, in the assay with AS120, in the assay with ATS189, in the assay on ATS95 and with C2A was “inactive” throughout. The Potency result in the assay on CP185, with CP191, with CP192, with CP194, in the assay on CP201 and with CP203 was “inactive” each time. Besides, the Potency result in the assay on CP211, with CP215, in the assay on CP217, in the assay with CP237, in the assay with CP238 and in the assay with CP247 was “inactive” in each case. Further, the Potency entry with CP250 and with CP252 was “inactive” throughout.

In the case of `C(=C\c1ccncc1)/c1ccccc1`, the Potency in the assay with 7G8 is 12.6 µM (active). For the same molecule, the Potency result with AA1029, with AS120, in the assay with ATS189, with ATS95, in the assay on C2A and with CP185 was “inactive” each time. Also, the Potency entry with CP191, in the assay on CP192, in the assay with CP194, with CP201, in the assay on CP203 and in the assay on CP211 was “inactive” in each case. For the same molecule, the Potency entry with CP215, with CP217, in the assay on CP237, with CP238, with CP247 and in the assay on CP250 was “inactive” each time. Also, the Potency result with CP252 was “inactive”.

As for `CCOC(=S)SSC(=S)OCC`, the Potency entry in the assay with 7G8, in the assay with AA1029, in the assay with AS120, in the assay on ATS189, with ATS95 and in the assay on C2A was “inactive” each time. Also, the Potency result in the assay with CP185, in the assay on CP191, with CP192, with CP194, with CP201 and in the assay with CP203 was “inactive” each time. Besides, the Potency entry with CP211, with CP215, with CP217, in the assay with CP237, in the assay on CP238 and in the assay on CP250 was “inactive” throughout. For the same molecule, the Potency result in the assay on CP252 was “inactive”.

For the molecule `FCOC(C(F)(F)F)C(F)(F)F`, the Potency result in the assay with 7G8, with AA1029, in the assay on AS120, with ATS189, in the assay with ATS95 and with C2A was “inactive” throughout. Besides, the Potency entry in the assay on CP185, with CP191, in the assay with CP192, in the assay with CP194, in the assay on CP201 and in the assay on CP203 was “inactive” throughout. Further, the Potency result in the assay on CP211, in the assay on CP215, with CP217, with CP237, with CP238 and in the assay with CP247 was “inactive” in each case. The Potency result with CP250 and with CP252 was “inactive” each time.

In the case of `CC(C)CCC[C@@H](C)[C@H]1CC[C@H]2[C@@H]3CC[C@@H]4C[C@H](O)CC[C@]4(C)[C@H]3CC[C@]12C`, the Potency entry in the assay with 7G8, in the assay with AA1029, in the assay on AS120, in the assay on ATS189, in the assay on ATS95 and in the assay with C2A was “inactive” in each case. For the same molecule, the Potency result in the assay on CP185, in the assay on CP191, with CP192, in the assay on CP194, in the assay with CP201 and in the assay with CP203 was “inactive” each time. Also, the Potency entry with CP211, in the assay on CP215, in the assay on CP217, in the assay with CP237, in the assay with CP238 and in the assay on CP247 was “inactive” in each case. Moreover, the Potency entry in the assay with CP250 and in the assay with CP252 was “inactive” each time.

With `NC(=O)C1c2ccccc2CCc2ccccc21`, the Potency entry in the assay on 7G8, in the assay with AA1029, with AS120, in the assay on ATS189, in the assay with ATS95 and in the assay with C2A was “inactive” throughout. Further, the Potency entry in the assay on CP185, in the assay with CP191, in the assay on CP192, in the assay on CP194, in the assay with CP201 and in the assay with CP203 was “inactive” in each case. The Potency entry in the assay on CP211, with CP215, in the assay on CP217, in the assay on CP237, with CP238 and in the assay on CP250 was “inactive” in each case. Moreover, the Potency result in the assay on CP252 was “inactive”.

As for `COc1ccc(C(=O)CCC(=O)O)c2ccccc12`, the Potency result with 7G8, in the assay with AA1029, with AS120, with ATS189, in the assay with ATS95 and with C2A was “inactive” throughout. For the same molecule, the Potency result in the assay with CP185, in the assay with CP191, in the assay with CP192, in the assay on CP194, in the assay with CP201 and in the assay with CP203 was “inactive” throughout. Also, the Potency entry in the assay on CP211, with CP215, in the assay on CP217, in the assay on CP237, in the assay on CP238 and in the assay on CP250 was “inactive” in each case. Moreover, the Potency result in the assay on CP252 was “inactive”.

As to `O=S(=O)(O)CCCS(=O)(=O)O`, the Potency result in the assay with 7G8, with AA1029, in the assay with AS120, in the assay with ATS189, with ATS95 and with C2A was “inactive” in each case. The Potency entry in the assay with CP185, in the assay on CP191, with CP192, with CP194, with CP201 and with CP203 was “inactive” in each case. The Potency entry in the assay on CP211, in the assay with CP215, with CP217, with CP237, with CP238 and in the assay on CP247 was “inactive” in each case. The Potency result in the assay with CP250 and with CP252 was “inactive” in each case.

For `CCCCCCCCCCCCOCCCN`, the Potency entry with 7G8, with AA1029, in the assay on AS120, in the assay with ATS189, in the assay with ATS95 and with C2A was “inactive” throughout. Also, the Potency result in the assay with CP185, in the assay with CP191, with CP192, in the assay with CP194, in the assay with CP201 and in the assay on CP203 was “inactive” throughout. In addition, the Potency result in the assay with CP211, with CP215, in the assay on CP217, in the assay with CP237, with CP238 and in the assay on CP247 was “inactive” throughout. For the same molecule, the Potency entry in the assay with CP250 and in the assay with CP252 was “inactive” each time.

For `[O]=[Bi][O]C(=O)[O][Bi]=[O]`, the Potency with 7G8 was 10 µM (active). Moreover, the Potency result with AA1029, in the assay on AS120, in the assay on ATS189, in the assay with ATS95, in the assay on C2A and with CP185 was “inactive” throughout. The Potency result in the assay on CP191, with CP192, with CP194, in the assay with CP201, in the assay on CP203 and with CP211 was “inactive” each time. Moreover, the Potency result in the assay with CP215, with CP217, in the assay on CP237, with CP238, in the assay on CP247 and in the assay with CP250 was “inactive” in each case. Besides, the Potency entry in the assay on CP252 was “inactive”.

Regarding `CN[C@@H]1[C@H](O[C@H]2[C@H](O[C@H]3[C@H](O)[C@@H](O)[C@H](N=C(N)N)[C@@H](O)[C@@H]3N=C(N)N)O[C@@H](C)[C@]2(O)C=O)O[C@@H](CO)[C@H](O)[C@H]1O`, the Potency entry with 7G8, in the assay on AA1029, in the assay on AS120, with ATS189, with ATS95 and with C2A was “inactive” in each case. Also, the Potency result with CP185, in the assay on CP191, in the assay with CP192, in the assay with CP194, with CP201 and with CP203 was “inactive” in each case. Also, the Potency entry in the assay on CP211, in the assay on CP215, in the assay on CP217, in the assay on CP237, in the assay with CP238 and in the assay with CP247 was “inactive” in each case. The Potency result in the assay with CP250 and in the assay on CP252 was “inactive” throughout.

Regarding `OCCCNc1ccccc1`, the Potency result in the assay on 7G8, in the assay on AA1029, in the assay on AS120, in the assay on ATS189, with ATS95 and in the assay on C2A was “inactive” each time. The Potency entry in the assay on CP185, in the assay on CP191, with CP192, with CP194, in the assay with CP201 and with CP203 was “inactive” each time. Moreover, the Potency entry in the assay with CP211, with CP215, in the assay on CP217, in the assay on CP237, with CP238 and with CP250 was “inactive” throughout. Moreover, the Potency result in the assay with CP252 is “inactive”.

As to `CCCCCCCCCCCCCCCCCC[N+](C)(C)CCC[Si](OC)(OC)OC`, the Potency result with 7G8, in the assay on AA1029, in the assay with AS120, in the assay on ATS189, in the assay on ATS95 and with C2A was “inactive” throughout. For the same molecule, the Potency entry with CP185, in the assay on CP191, in the assay with CP192, in the assay on CP194, in the assay on CP201 and in the assay on CP203 was “inactive” in each case. Moreover, the Potency entry with CP211, with CP215, with CP217, with CP237, in the assay with CP238 and in the assay on CP247 was “inactive” in each case. The Potency result in the assay on CP250 and in the assay on CP252 was “inactive” throughout.
